Bioassay records from PubChem BioAssay.
HT1080-NT tox – kills 2HG-producing HT-1080-NT fibrosarcoma cells. AID 686970. 360,000 tested, 1.6% active. Potency, µM (top dose mostly 46.1 µM), for inactives: at the highest dose activity, negative = less viability, hits mostly cytotoxic. HT-1080-NT fibrosarcoma viability, CellTiter-Glo ATP luminescence, 48 h;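 further: NT is the 2HG producing partner of a matched IDH1 knockdown line; potency means the concentration at half of the fitted maximal effect; 0% = DMSO-treated cells and -100% = media-only wells without cells; nearly all actives have a fitted effect of over 55% in size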
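HT-1080-NT fibrosarcoma cells (2HG-overproducing), 750 cells/well in RPMI with 5% FBS, dosed after 2 h and incubated 48 h at 37C. CellTiter-Glo luminescence normalized to DMSO and no-cell wells; concentration-response curves fitted and classed.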
TDP1 cell CPT – DT40-hTDP1 cell growth loss with CPT; chicken DT40 Tdp1-/-;hTDP1 cells + 20 nM CPT, ATP luminescence, 48 h; Potency, µM (highest dose often 46.2 µM), for inactives: at the highest dose activity change, negative = growth inhibition, hits mostly inhibitors; 420,000 tested, 12% active; AID 686979; further: potency means the concentration at half of the fitted maximal effect; nearly all actives have a fitted effect of over 55% in size
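Chicken DT40 Tdp1-/- cells stably complemented with human TDP1 were seeded at 400 cells/well in medium containing 20 nM camptothecin, exposed to pin-transferred compounds, and grown at 37 °C for at least 48 hr. Viability was read as ATP luminescence.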
IL1B secr inh – inhibitors of inflammasome signaling (IL-1 beta secretion) | THP-1 LPS/ATP IL-1B secretion, AlphaLISA, 16 h; active compounds read low | activity change, % at 57.5 µM | 360,000 tested, 4.7% active; in the data active means activity change below about -50%; inconclusive means mostly about -30% to -49%
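THP-1 cells pretreated 1 hr with compounds (up to 57.5 uM final), then stimulated with LPS (250 ng/mL final) plus ATP (1.25 mM final); secreted IL-1B measured by AlphaLISA after 16 hr, decreased signal indicating inhibition.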
HT1080 IDH1KD tx – toxicity to HT-1080 IDH1 knockdown cells (counter line); HT-1080 IDH1 knockdown viability, ATP luminescence, 48 h; Potency, µM (titrated, usually from 46.1 µM), inactives show at the top dose activity, negative = toxicity, actives largely listed as cytotoxic; 360,000 tested, 2% active;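 further: potency means the concentration at half of the fitted maximal effect; 0% = DMSO wells and -100% = cell-free medium wells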
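CellTiter-Glo luminescence after 48 h compound exposure at 37 degrees C of IDH1-knockdown HT-1080 cells in 5% FBS RPMI. %Activity scaled between DMSO wells and cell-free media wells, with curves fitted and assigned curve classes.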
DT40 TDP1 no CPT – qHTS for Inhibitors of human tyrosyl-DNA phosphodiesterase 1 (TDP1): qHTS in cells in absence of CPT; DT40 Tdp1-/- hTDP1 cells, no CPT, ATP luminescence, 48 h; Potency, µM (top dose mostly 46.2 µM), inactives show at the highest dose activity change, negative = growth inhibition, hits mostly inhibitors; 420,000 tested, 15% active; further: potency means the concentration at half of the fitted maximal effect; nearly all actives have a fitted effect of over 55% in size
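Chicken DT40 Tdp1-/- cells stably complemented with human TDP1 were seeded at 400 cells/well with DMSO in place of 20 nM camptothecin. After compound pinning, cells grew at least 48 hr at 37 °C; viability read by CellTiter-Glo luminescence.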
12-LOX inh – blocks human arachidonate 12S-lipoxygenase; P18054; purified 12hLO, xylenol orange hydroperoxide absorbance; Potency, µM (highest dose often 108 µM), for inactives: at the highest dose activity change, negative = inhibition, actives largely listed as inhibitors; 580,000 tested, 1.1% active; further: potency means the concentration at half of the fitted maximal effect
Target sequence (P18054 whole entry, looked up): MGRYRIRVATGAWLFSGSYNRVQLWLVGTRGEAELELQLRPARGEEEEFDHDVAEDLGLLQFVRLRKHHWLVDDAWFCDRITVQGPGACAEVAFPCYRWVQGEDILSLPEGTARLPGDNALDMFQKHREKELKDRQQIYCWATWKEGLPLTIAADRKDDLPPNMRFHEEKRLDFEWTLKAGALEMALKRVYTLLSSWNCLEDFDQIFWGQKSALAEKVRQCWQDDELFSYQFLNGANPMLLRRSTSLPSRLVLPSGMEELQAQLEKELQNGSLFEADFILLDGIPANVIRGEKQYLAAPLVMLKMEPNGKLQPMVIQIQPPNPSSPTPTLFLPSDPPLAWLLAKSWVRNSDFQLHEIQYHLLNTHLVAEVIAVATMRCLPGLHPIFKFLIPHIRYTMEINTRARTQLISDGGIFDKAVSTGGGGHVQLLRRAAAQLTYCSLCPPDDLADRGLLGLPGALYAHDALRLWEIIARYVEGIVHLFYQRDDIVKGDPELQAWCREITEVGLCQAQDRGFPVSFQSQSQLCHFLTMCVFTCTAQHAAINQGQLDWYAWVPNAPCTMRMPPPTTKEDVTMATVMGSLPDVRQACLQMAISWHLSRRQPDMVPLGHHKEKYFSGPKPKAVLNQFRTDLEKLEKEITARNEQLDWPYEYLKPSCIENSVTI
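Purified human 12hLO (150 nM final) in 25 mM Hepes, 0.01% Triton X-100, pH 7.0 was preincubated 15 min at room temperature with compound. Then 40 uM arachidonic acid was added, 30 min. Hydroperoxide was read by Fe-XO absorbance ratio 573/405 nm.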
* = called active by the depositor; ? = inconclusive; · = no result given; ! = not active in a repeat; [ ] = another dose, or the depositor's remark. The sample as a whole holds a higher share of hits than the screen did. Unless noted, the call rests on the fitted dose curve; in most records, active means well fitted curve in the direction sought with a large enough effect; inconclusive means small, poorly fitted or top-dose-only effect, or another doubt; inactive means no such curve, though single readings can be large; an effect the other way counts as inactive or inconclusive. Unless noted, on the % scale 0 is the no-effect control and ±100 the full control effect.

SMILES | HT1080-NT tox | TDP1 cell CPT | IL1B secr inh | HT1080 IDH1KD tx | DT40 TDP1 no CPT | 12-LOX inh
O=C(O)C(=Cc1ccccc1Cl)c1ccccc1 | -1% | ? | -7 | 22% | -27% | ·
CC1(C)Cc2c(sc(NC(=O)COc3ccccc3)c2C#N)C(C)(C)N1 | -15% | ? | -6 | 2% | -28% | -2%
CC(C)c1cnc(-c2ccncc2)[nH]1 | · | · | · | · | · | 10%[12.5 µM]
O=C(COC(=O)c1ccccc1Cc1ccccc1)Nc1ccc(SC(F)F)cc1 | 6% | ? | -93* | 1% | ? | -4%
Cc1ccccc1C(=O)N1CCN(c2ccc(NC(=S)NC(=O)c3cccs3)cc2)CC1 | ? | 23µM* | ? | -10% | 23µM* | 35µM*
COc1ccc2nc(C)c(C(=O)N(C)CC34CC5CC(CC(C5)C3)C4)cc2c1 | · | · | · | · | · | -23%
Cc1ccc(C(=O)NNC(=S)NC(=O)c2ccco2)cc1 | ? | 7.3µM* | 97 | ? | 12µM* | -27%
Cn1c(=O)c2c(nc(N3CCCCC3)n2CC(O)COc2ccccc2)n(C)c1=O (stereo not drawn) | 2% | ? | 13 | 2% | 16µM* | 0%
O=C(O)CSc1ncnc2sc3c(c12)CCCC3 | 16% | -2% | 21 | 4% | -24% | -16%
CCOC(=O)c1c(NC(=O)C(=O)N/N=C/c2ccccc2O)sc2c1CCCCC2 | ? | 2.9µM* | 40 | ? | 3.3µM* | -14%
O=C(NCc1ccccc1Cl)C(=O)Nc1ccccc1 | · | · | · | · | · | -6%
COCCCNC(=S)Nc1cc2oc3ccccc3c2cc1OC | 2.3µM* | 8.2µM* | -3 | 12µM* | 6.5µM* | 419%
Cn1ccnc1/C(=N\NC(=O)c1ccc(O)cc1)c1cccc([N+](=O)[O-])c1 | 4% | -30% | -13 | 0% | -11% | 10%
Cc1ccc(NC(=O)c2ccc(C)cc2)cc1 | 9% | 4% | -2 | 23% | -7% | 4%
COc1ccc(CN(C)C[C@@H]2OCCCC[C@H](C)Oc3ccc(NC(=O)Cc4ccccc4)cc3C(=O)N([C@@H](C)CO)C[C@@H]2C)cc1 | -23% | 8% | -7 | -25% | 23µM* | -23%
O=S(=O)(c1ccc(Cl)cc1)c1nnn2c1nc(N1CCCCC1)c1sccc12 | · | 21µM* | · | · | 16µM* | -7%
c1ccc2sc(CCCCc3nc4ccccc4s3)nc2c1 | · | · | · | · | · | -27%
c1ccc2c(c1)[nH]c1c(N3CCSCC3)ncnc12 | -21% | ? | -8 | -29% | 18µM* | 13%
COc1ccc(C(=O)C(=NN)c2ccccc2)cc1 | 1% | -12% | 0 | -7% | -5% | -19%
CCCCNS(=O)(=O)c1ccc2nc(NC(=O)c3cccnc3)sc2c1 | · | ? | · | · | ? | 5%
O=C(CNc1nc(Cl)nc2nc[nH]c12)NCCc1c[nH]c2ccc(F)cc12 | · | · | · | · | · | 3%
CCc1ccc(C(=O)CN2C(=O)NC3(CCCCCC3)C2=O)cc1 | -6% | ? | -27 | -14% | 23µM* | ?
Cc1nnsc1NC(=O)OCc1ccc(Cl)cc1Cl | -6% | -25% | 51 | -14% | ? | 0%
Cn1cc(C(=O)N2CCN(S(=O)(=O)c3cc(F)ccc3F)CC2)c2ccccc21 | · | · | · | · | · | 1%
COc1cc(CNc2ncnc3c2ncn3[C@H]2CN(Cc3ccc(Cl)cc3)C[C@@H](CO)O2)cc(OC)c1OC | -16% | 23µM* | 36 | -17% | 16µM* | -12%
SMILES | HT1080-NT tox | TDP1 cell CPT | IL1B secr inh | HT1080 IDH1KD tx | DT40 TDP1 no CPT | 12-LOX inh
O=C(COc1ccccc1)NCCSc1ccccc1 | 7% | -3% | -6 | 0% | -26% | 0%
CCC(C)N(C(=O)CSc1nc(-c2cccs2)nc2ccccc12)C1CCS(=O)(=O)C1 (stereo not drawn) | -23% | ? | -83* | ? | 16µM* | -10%
COc1ccc(CC(=O)N2CCN(c3cccc(Cl)c3)CC2)cc1OC | -9% | ? | 29 | -3% | 10µM* | ?
CCc1ccc(NC(=O)Cn2cnc3sc(C)c(S(=O)(=O)N4CCN(c5ccccc5OC)CC4)c3c2=O)cc1 | · | ? | · | · | 16µM* | -28%
COc1ccc(-c2c(C)oc3cc(OCC(=O)OC(C)(C)C)ccc3c2=O)cc1OC | · | · | · | · | · | -26%
c1cc(-c2n[nH]c(C3CCCCN3)n2)ccn1 (stereo not drawn) | · | · | · | · | · | 9%
Cc1ccc(-c2cn3c(n2)CO[C@@H](CNCc2ccc(S(C)(=O)=O)cc2)C3)cc1 | · | · | · | · | · | 64%[176 µM]
Cc1ccccc1Cn1c(C)nc2ccccc21 | -21% | ? | -5 | ? | 5.8µM* | 0%
Oc1ccc(/C=N/N=C(c2ccccc2)c2ccccc2)c(O)c1O | -15% | ? | -11 | ? | ? | 40µM*
O=C(N/N=C/c1ccc2c(c1)OCO2)c1cc(-c2ccco2)nc2ccccc12 | 4.1µM* | 9.2µM* | 20 | 3.7µM* | 7.3µM* | -24%
O=C(Nc1nc(-c2cccnc2)cs1)c1cccc([N+](=O)[O-])c1 | 8% | -17% | -8 | 1% | 23µM* | 4%
Cc1ccc(-c2cc(C(=O)N(Cc3ccc(C(C)(C)C)cc3)Cc3ccco3)no2)cc1 | · | 18µM* | · | · | 13µM* | -20%
CCSc1nn(CC(=O)Nc2ccc(C(=O)OC)cc2)c(N)c1S(=O)(=O)c1ccc(C)cc1 | · | 16µM* | · | · | 21µM* | -29%
COc1ccc(CCNC(=O)c2cccc(-n3c(C)nc4cccnc43)c2)cc1OC | · | -21% | · | · | ? | -30%
COc1ccc(NC(=O)c2ccc(NC(=O)CN3CCN(c4ccccc4OC)CC3)cc2)cc1 | ? | ? | 68 | ? | 18µM* | -20%
O=c1c2ccccc2sn1-c1ccccc1 | ? | 2.6µM* | -101* | 16µM* | 2.9µM* | 0.56µM*
O=C(Nc1ccccc1)C1=C(N2CCOCC2)/C(=C/c2cccnc2)CC1 | 5% | -5% | -25 | 0% | -13% | -11%
CC(=O)c1ccc(S(=O)(=O)N(Cc2cc3cc4c(cc3[nH]c2=O)OCCO4)CC2CCCO2)cc1 (stereo not drawn) | 0% | -29% | -11 | 13% | 11µM* | -10%
CC(CN1CCOCC1)OC(=O)C(c1ccccc1)c1ccccc1 (stereo not drawn) | 15% | -7% | 19 | 16% | -15% | ?
CCCc1cc(C(=O)N2CCC(=O)N(Cc3ccccc3)C(CC)C2)ccn1 (stereo not drawn) | · | · | · | · | · | -3%
